Each structure is given as a SMILES string. Where “and” joins values, the source holds several entries; their conditions need not be identical. Equal values may be shown once. Where a structure was tested more than once in an assay, its records may differ in their call. Calls of active or inactive are those of the source. Unless noted, calls come from the whole dose curve; as a rule, active = well fitted curve in the direction sought with a large enough effect in the repeat runs; inconclusive = weak or mixed curves; inactive = no such curve, though single readings can be large; an effect the other way counts as inactive or inconclusive.

Test [1] in a line: qHTS assay to identify small molecule antagonists of the thyroid receptor (TR) signaling pathway (AID 743065). Note: nearly all actives have a fitted effect of over 55% in size. Note: potency is the fitted concentration of half-maximal effect. A digest of the protocol: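 GH3.TRE-Luc rat pituitary cells (two TREs driving luciferase) were dosed with compound, then stimulated with 1 nM T3 (final) for 23.5 h at 37 C. ONE-Glo luminescence was the read-out, with CellTiter-Fluor fluorescence as the cytotoxicity counter-screen.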
Background: qHTS replaces the single test concentration by a dilution series.

The subject of test [2] is thyroid hormone receptor (rat, GH3 cells). Put plainly: qHTS assay to identify small molecule agonists of the thyroid receptor (TR) signaling pathway (AID 743066; calls by dose curve).
The nature of test [3]: qHTS assay to identify small molecule antagonists of the estrogen receptor alpha (ER-alpha) signaling pathway - cell viability counter screen (AID 743074; calls by dose curve;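 note: HEK293 cells carrying ER-alpha-UAS-bla reporter stimulated with 17beta-estradiol; nearly all actives have a fitted effect of over 45% in size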).
Test [4] has as its target Estrogen receptor (Homo sapiens) (UniProt P03372). Description: qHTS assay to identify small molecule agonists of the estrogen receptor alpha (ER-alpha) signaling pathway (AID 743075; calls by dose curve).
Test [5] has the same target. Description: qHTS assay to identify small molecule agonists of the estrogen receptor alpha (ER-alpha) signaling pathway using the BG1 cell line (AID 743079). Note: nearly all actives have a fitted effect of over 20% in size.
Test [6] is described as follows: qHTS assay to identify small molecule antagonists of the estrogen receptor alpha (ER-alpha) signaling pathway using the BG1 cell line (AID 743080; calls by dose curve;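 note: BG1 cells stimulated with 17beta-estradiol alongside compound; nearly all actives have a fitted effect of over 25% in size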; note: potency is the fitted concentration of half-maximal effect). In a few lines:
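Luciferase inhibition measured with ONE-Glo after 30 min at RT in BG1Luc4E2 cells given test compounds and 17beta-estradiol for 21.5 h at 37 C; CellTiter-Fluor viability read in the same wells beforehand.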

The nature of test [7]: qHTS assay to identify small molecule antagonists of the estrogen receptor alpha (ER-alpha) signaling pathway using the BG1 cell line - cell viability counter screen (AID 743081).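 Note: compound given together with 17beta-estradiol as the ER stimulus; series mostly up to about 70 µM; nearly all actives have a fitted effect of over 45% in size.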
The target in a further test is Aromatase (Homo sapiens) (UniProt P11511). Description: qHTS assay to identify aromatase inhibitors (AID 743083). Note: nearly all actives have a fitted effect of over 55% in size. Note: potency is the fitted concentration of half-maximal effect.
Chain of Aromatase (Homo sapiens) (P11511 whole entry, looked up): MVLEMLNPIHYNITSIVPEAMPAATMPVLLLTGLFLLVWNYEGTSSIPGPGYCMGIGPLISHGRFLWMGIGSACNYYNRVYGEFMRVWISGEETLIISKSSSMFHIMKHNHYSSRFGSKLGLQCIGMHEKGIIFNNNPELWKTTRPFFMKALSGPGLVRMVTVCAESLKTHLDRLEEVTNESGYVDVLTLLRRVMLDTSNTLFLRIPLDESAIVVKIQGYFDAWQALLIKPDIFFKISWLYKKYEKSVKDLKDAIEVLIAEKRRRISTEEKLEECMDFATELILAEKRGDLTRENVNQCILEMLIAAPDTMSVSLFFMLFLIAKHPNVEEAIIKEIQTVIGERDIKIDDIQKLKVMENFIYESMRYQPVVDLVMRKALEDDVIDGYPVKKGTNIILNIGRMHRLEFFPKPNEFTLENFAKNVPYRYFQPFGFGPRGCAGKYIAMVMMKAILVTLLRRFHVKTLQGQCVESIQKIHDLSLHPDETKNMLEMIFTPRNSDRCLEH
A short description of test [8]: qHTS assay to identify small molecule that activate the aryl hydrocarbon receptor (AhR) signaling pathway - cell viability counter screen (AID 743086).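 Note: HepG2 liver cells carrying the AhR DRE luciferase reporter; series mostly up to about 70 µM; nearly all actives have a fitted effect of over 45% in size.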 A digest of the protocol:
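HepG2-AhR-luc (HG2L7.5c1) cells, 4000/well, treated 24 h at 37 C with compound; viability measured as CellTiter-Fluor fluorescence after 30 min in the same wells as the luciferase read.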

Test [9] is described as follows: qHTS assay for small molecule agonists of the antioxidant response element (ARE) signaling pathway (AID 743202; active = well fitted activation curve with a large enough effect in the signal ratio in the repeat runs, not every such curve was filed as active; inconclusive = weak or mixed curves, or effect the other way; inactive = no such curve, though single readings can be large or run the other way; the % refers to the signal ratio; note: potency is the fitted concentration of half-maximal effect). In a few lines:
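ARE-bla HepG2 cells (beta-lactamase reporter under the antioxidant response element), plated 5 hours, then exposed to compounds 16 hours at 37 C. LiveBLAzer B/G FRET substrate added for 2 hours at room temperature; fluorescence intensity read.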

The nature of test [10]: qHTS assay for small molecule agonists of the antioxidant response element (ARE) signaling pathway - cell viability counter screen (AID 743203; calls by dose curve; note: nearly all actives have a fitted effect of over 55% in size; note: potency is the fitted concentration of half-maximal effect). In a few lines: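 HepG2 cells carrying ARE-driven beta-lactamase; 2,000 cells/well; 5 hrs plating; compound pinned from DMSO; 16 hrs 37C/5% CO2; CellTiter-Glo added; 30 min RT; luminescence.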
Test [11] is described as follows: qHTS assay for small molecule activators of the heat shock response signaling pathway - cell viability counter screen (AID 743209). Note: nearly all actives have a fitted effect of over 50% in size. In a few lines: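 Luminescence from CellTiter-Glo, added after the beta-lactamase FRET read, gave the viability signal. Cells were HSE-bla HeLa treated with DMSO-dissolved compounds for 5 h at 37 C following overnight plating.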
Test [12] is described as follows: qHTS assay to identify aromatase inhibitors - cell viability counter screen (AID 743084).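 Note: cells stimulated with testosterone during compound exposure; nearly all actives have a fitted effect of over 55% in size.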 Note: potency is the fitted concentration of half-maximal effect.
The target of test [13] is Aryl hydrocarbon receptor (Homo sapiens) (UniProt P35869). Put plainly: qHTS assay to identify small molecule that activate the aryl hydrocarbon receptor (AhR) signaling pathway (AID 743085).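 Note: HG2L7.5c1 human HepG2 liver cells with stably integrated DRE-driven firefly reporter; series mostly up to about 70 µM; nearly all actives have a fitted effect of over 15% in size.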 In a few lines:
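Stably transfected human liver carcinoma cells (HG2L7.5c1; 20 DRE-firefly luciferase) were incubated 5 h, dosed, and kept 24 h at 37C. Agonism was scored from increased luciferase luminescence.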

The target in test [14] is Peroxisome proliferator-activated receptor gamma (Homo sapiens) (UniProt P37231). Description: qHTS assay to identify small molecule antagonists of the peroxisome proliferator-activated receptor gamma (PPARg) signaling pathway (AID 743191; calls by dose curve; note: series mostly up to about 63 µM; nearly all actives have a fitted effect of over 30% in size). A digest of the protocol:
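GeneBLAzer PPARg UAS-bla HEK293H cells, 5 h post-plating, exposed to compounds 17 h at 37C. LiveBLAzer B/G FRET substrate added for 1 h at room temperature; beta-lactamase reporter read by fluorescence intensity.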

A short description of test [15]: qHTS assay to identify small molecule antagonists of the peroxisome proliferator-activated receptor gamma (PPARg) signaling pathway - cell viability counter screen (AID 743194). Note: nearly all actives have a fitted effect of over 55% in size. The settings on record: Potency: co-treated with 50 nM rosiglitazone unless noted. In a few lines:
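Cytotoxicity counter screen in PPARg-bla HEK293H cells, same wells as reporter assay. Compounds plus 50 nM rosiglitazone (final) for 17 h at 37 C, then viability read by CellTiter-Glo luminescence.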

A short description of test [16]: qHTS assay for small molecule activators of the heat shock response signaling pathway (AID 743210; active = well fitted activation curve with a large enough effect in the signal ratio in the repeat runs, with a control signal flat, not every such curve was filed as active; inconclusive = weak or mixed curves; the % refers to the signal ratio; note: series mostly up to about 63 µM). In a few lines:
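HSE-bla HeLa cells (beta-lactamase reporter under heat shock response elements), plated overnight, then exposed to compounds 5 h at 37 C; LiveBLAzer B/G FRET substrate added, 2.5 h at room temperature, fluorescence intensity read.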

Test [17] is described as follows: qHTS assay to identify small molecule agonists of the peroxisome proliferator-activated receptor delta (PPARd) signaling pathway - cell viability counter screen (AID 743211). Note: nearly all actives have a fitted effect of over 55% in size. Note: potency is the fitted concentration of half-maximal effect. In a few lines: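 In the same wells used for beta-lactamase reporter measurement, cytotoxicity is scored by CellTiter-Glo. HEK293H PPARd-bla cells receive compound for 17 h at 37C following a 5 h settling period.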

Test [18] has as its target Estrogen receptor (Homo sapiens) (UniProt P03372). Put plainly: qHTS assay to identify small molecule antagonists of the estrogen receptor alpha (ER-alpha) signaling pathway (AID 743069; active = well fitted curve in the direction sought with a large enough effect in the signal ratio in the repeat runs, not every such curve was filed as active; inconclusive = weak or mixed curves, or effect the other way; inactive = no such curve, though single readings can be large or run the other way; the % refers to the signal ratio; note: potency is the fitted concentration of half-maximal effect). In a few lines: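 HEK293 ER-alpha-UAS-bla GripTite cells, held overnight in 2% charcoal-stripped FBS, 5,000 cells/well, preincubated 4 h, then compound plus 17beta-estradiol for 18 h at 37C. Beta-lactamase read by LiveBLAzer B/G FRET substrate, 2 h at room temperature.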

In test [19] the target is Peroxisome proliferator-activated receptor gamma (Homo sapiens) (UniProt P37231). Put plainly: qHTS assay to identify small molecule agonists of the peroxisome proliferator-activated receptor gamma (PPARg) signaling pathway (AID 743094; active = well fitted activation curve with a large enough effect in the signal ratio in the repeat runs, not every such curve was filed as active; inconclusive = weak or mixed curves, or effect the other way; inactive = no such curve, though single readings can be large or run the other way; the % refers to the signal ratio). In a few lines:
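Beta-lactamase FRET fluorescence was the read-out after a 1 h room-temperature substrate step, following 17 h compound treatment at 37C of HEK293H cells expressing a UAS-driven bla reporter responsive to PPARg.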

Chain of Peroxisome proliferator-activated receptor gamma (Homo sapiens) (P37231 whole entry, looked up): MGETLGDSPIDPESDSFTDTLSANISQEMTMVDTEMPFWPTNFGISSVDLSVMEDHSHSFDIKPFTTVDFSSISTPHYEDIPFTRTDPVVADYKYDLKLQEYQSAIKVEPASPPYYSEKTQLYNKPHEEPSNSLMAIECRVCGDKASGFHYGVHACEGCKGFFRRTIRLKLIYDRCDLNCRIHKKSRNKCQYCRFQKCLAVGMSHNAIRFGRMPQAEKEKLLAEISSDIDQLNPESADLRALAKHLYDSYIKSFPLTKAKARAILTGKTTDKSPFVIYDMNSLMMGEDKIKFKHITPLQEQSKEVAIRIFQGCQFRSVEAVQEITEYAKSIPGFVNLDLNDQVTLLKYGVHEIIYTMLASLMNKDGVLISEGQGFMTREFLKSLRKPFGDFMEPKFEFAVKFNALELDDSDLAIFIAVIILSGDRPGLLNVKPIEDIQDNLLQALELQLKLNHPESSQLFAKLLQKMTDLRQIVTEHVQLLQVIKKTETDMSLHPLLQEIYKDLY
Chain of Estrogen receptor (Homo sapiens) (P03372 whole entry, looked up): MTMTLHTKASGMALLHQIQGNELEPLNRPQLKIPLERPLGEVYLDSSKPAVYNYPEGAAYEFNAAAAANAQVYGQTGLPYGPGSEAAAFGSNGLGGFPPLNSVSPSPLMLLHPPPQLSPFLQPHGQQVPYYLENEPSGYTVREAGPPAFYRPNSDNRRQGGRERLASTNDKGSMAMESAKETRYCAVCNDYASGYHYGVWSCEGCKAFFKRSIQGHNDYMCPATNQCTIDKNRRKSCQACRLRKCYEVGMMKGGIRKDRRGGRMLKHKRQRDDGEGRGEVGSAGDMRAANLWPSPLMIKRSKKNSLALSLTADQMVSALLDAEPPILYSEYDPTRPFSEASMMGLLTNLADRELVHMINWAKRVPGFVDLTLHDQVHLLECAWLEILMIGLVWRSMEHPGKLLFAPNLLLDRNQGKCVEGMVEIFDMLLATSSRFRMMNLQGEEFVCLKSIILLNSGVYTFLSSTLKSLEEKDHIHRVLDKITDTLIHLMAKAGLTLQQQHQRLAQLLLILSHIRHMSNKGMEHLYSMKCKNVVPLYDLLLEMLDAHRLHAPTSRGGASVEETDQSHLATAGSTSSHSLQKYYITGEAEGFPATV
Chain of Aryl hydrocarbon receptor (Homo sapiens) (P35869 whole entry, looked up): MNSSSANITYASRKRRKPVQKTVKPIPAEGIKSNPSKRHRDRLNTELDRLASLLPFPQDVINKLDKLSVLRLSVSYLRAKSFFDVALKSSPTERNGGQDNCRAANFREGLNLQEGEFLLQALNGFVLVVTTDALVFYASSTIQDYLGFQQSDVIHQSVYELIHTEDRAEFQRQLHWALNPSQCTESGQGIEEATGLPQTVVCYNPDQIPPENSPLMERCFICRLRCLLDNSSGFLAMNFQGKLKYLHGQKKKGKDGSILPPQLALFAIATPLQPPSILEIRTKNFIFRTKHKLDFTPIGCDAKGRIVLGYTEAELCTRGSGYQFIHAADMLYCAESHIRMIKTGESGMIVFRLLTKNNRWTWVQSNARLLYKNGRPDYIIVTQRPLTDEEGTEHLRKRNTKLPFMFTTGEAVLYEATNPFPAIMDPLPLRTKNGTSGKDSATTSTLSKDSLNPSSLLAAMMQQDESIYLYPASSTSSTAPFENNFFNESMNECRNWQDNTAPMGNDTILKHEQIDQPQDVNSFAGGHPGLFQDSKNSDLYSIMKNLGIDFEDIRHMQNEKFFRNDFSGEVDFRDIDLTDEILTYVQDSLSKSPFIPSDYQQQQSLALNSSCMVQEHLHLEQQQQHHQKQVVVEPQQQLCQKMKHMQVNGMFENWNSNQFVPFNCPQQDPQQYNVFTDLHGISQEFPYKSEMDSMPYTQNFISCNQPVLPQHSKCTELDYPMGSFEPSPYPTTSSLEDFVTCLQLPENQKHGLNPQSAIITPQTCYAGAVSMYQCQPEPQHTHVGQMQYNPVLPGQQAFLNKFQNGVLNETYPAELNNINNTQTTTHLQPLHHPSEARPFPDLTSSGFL

In the case of `c1cc(OCC2CO2)ccc1Cc1ccc(OCC2CO2)cc1` (centres undefined), the Potency in test [1] is 24.4 µM (active) and 21.7 µM (active); in test [9] it was 61.4 µM (active) and 61.1 µM (active). Moreover, the Potency result in test [2], in test [3], in test [4], in [5], in [6] and in test [7] was “inactive” throughout. The Potency result (in the test with Aromatase (Homo sapiens); in test [8]; in test [10]; in test [11]) was “inactive” in each case.
On to `C=CCN(CC=C)C(=O)C(Cl)Cl`, for which the Potency result (in test [1]; in [2]; in test [3]; in test [7]; in the test with Aromatase (Homo sapiens); in test [12]) was “inactive” throughout. Also, the Potency result in test [13], in test [8], in test [14], in [15], in [9] and in test [10] was “inactive” each time. For the same molecule, the Potency entry in [11], in [16] and in test [17] was “inactive” throughout.
With `O=C(O)CC[N+](=O)[O-]`, the Potency entry (in test [1]; in [2]; in test [3]; in test [7]; with Aromatase (Homo sapiens); in test [12]) was “inactive” throughout. Besides, the Potency entry in test [13], in [8], in test [14], in [15], in test [9] and in test [10] was “inactive” each time. Further, the Potency entry in test [11], in [16] and in test [17] was “inactive” each time.
On to `C1=Cc2cccc3cccc1c23`, for which the Potency entry (in [1]; in test [2]; in [3]; in test [7]; with Aromatase (Homo sapiens); in test [12]) was “inactive” in each case. Moreover, the Potency result in test [8], in test [14], in test [15], in [10], in test [11] and in [16] was “inactive” each time. In [17], the Potency entry is “inactive”.
Regarding `CC(C)Oc1cc(-n2nc(C(C)(C)C)oc2=O)c(Cl)cc1Cl`, the Potency was 67.6 µM (active) in test [1]; 61.6 µM [inconclusive] (active) in test [18]; 47.9 µM (active) in [6]; 60.3 µM (active) and 17.2 µM (active) with Aromatase (Homo sapiens); 27.3 µM (active) in test [12]; “inactive and 34.4 µM (active)” in test [10]. Also, the Potency in test [17] is 15.5 µM (active). Moreover, the Potency entry in test [2], in [3], in test [4], in test [7], in test [8] and in test [15] was “inactive” in each case. In addition, the Potency entry in [11] was “inactive”.
In the case of `C#C[C@]1(O)CC[C@H]2[C@@H]3CCC4=CC(=O)CC[C@]4(C)[C@H]3CC[C@@]21C`, the Potency in [1] is 6.86 µM (active). Moreover, the Potency entry (in test [2]; in [3]; in test [7]; with Aromatase (Homo sapiens); in test [12]; in [13]) was “inactive” throughout. The Potency entry in test [8], in [19], in [15], in [9], in [10] and in test [11] was “inactive” throughout. Further, the Potency result in test [17] was “inactive”.
Consider `c1ccc(N=Nc2ccccc2)cc1`, for which the Potency result (in test [1]; in [2]; in [3]; in test [7]; in the test with Aromatase (Homo sapiens); in test [12]) was “inactive” throughout. In addition, the Potency result in test [8], in test [14], in test [15], in test [9], in [10] and in [11] was “inactive” each time. Further, in test [16], the Potency entry is “inactive”.
`O=C(O)C(F)(F)C(F)(F)C(F)(F)C(F)(F)C(F)(F)C(F)(F)C(F)(F)F`: the Potency entry (in [1]; in test [2]; in test [3]; in test [7]; with Aromatase (Homo sapiens); in test [12]) was “inactive” throughout. The Potency result in [13], in [8], in test [15], in test [10], in test [11] and in test [17] was “inactive” throughout. Further, the Potency in [9] is 27.3 µM (active) and 21.6 µM (active).

The values above are taken from PubChem BioAssay (Tox21).
